This is an account of results in PubChem BioAssay AID602438 (Sanford-Burnham Center for Chemical Genomics, 2012).

Among all 360,000 compounds or so, about 3,100 (0.86%) were called active. This is one part of a sample in which actives are shown more often than they occur.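 How the source made its calls: active means inhibition or corrected inhibition above about 18%, plus a signal ratio from 0.5 to 1.5 (limit read from the data, passing the limit was not always enough); inactive means the rest.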

Sequence of Neuropilin-1 (Homo sapiens) (O14786 whole entry, looked up): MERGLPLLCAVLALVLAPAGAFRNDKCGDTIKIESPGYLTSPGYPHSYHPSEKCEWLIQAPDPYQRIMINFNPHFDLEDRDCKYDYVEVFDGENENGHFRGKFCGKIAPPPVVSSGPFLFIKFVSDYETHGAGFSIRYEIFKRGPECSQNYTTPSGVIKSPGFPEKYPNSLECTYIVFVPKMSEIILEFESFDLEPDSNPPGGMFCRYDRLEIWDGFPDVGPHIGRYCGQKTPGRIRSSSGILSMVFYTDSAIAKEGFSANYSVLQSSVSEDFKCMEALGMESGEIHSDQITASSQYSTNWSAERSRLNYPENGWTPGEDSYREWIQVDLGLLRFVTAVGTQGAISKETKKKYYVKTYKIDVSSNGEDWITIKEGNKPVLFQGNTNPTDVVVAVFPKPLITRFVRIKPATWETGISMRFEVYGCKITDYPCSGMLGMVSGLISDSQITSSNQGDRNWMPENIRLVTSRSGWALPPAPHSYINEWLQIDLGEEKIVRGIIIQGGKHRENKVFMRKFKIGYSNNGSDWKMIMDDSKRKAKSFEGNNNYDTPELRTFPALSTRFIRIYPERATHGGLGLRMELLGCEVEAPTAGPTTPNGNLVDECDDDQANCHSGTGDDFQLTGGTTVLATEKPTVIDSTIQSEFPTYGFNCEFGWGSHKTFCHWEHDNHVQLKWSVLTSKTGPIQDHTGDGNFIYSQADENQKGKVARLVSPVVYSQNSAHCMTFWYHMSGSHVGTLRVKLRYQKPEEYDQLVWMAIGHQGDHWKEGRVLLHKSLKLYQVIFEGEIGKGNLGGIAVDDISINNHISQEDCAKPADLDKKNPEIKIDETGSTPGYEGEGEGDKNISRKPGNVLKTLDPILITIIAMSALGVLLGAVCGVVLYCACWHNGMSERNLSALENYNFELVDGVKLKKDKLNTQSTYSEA

The test addresses Neuropilin-1 (Homo sapiens) (UniProt O14786). Nature of the test: modulators of CendR peptide binding to NRP-1, primary screen, biochemical, fluorescence polarization, uHTS (AID 602438). The following applies: FAM-RPARPAR peptide binding to NRP-1, fluorescence polarization; at 25 µM; stronger effect = higher value. In general terms: Polarisation of emitted light reports the rotation of a fluorescent probe.
For the compound `CCCc1cc(=O)oc2c(C)c(OCC(=O)NCc3ccccn3)ccc12`, the inhibition (as a rule, the change of the read-out against control, counted positive when it falls) is -1% (inactive).

Consider `O=c1nc(NO)ccn1C1CCCO1` (stereo unspecified), for which the inhibition is 7.6% (inactive).

On to `Clc1ccc(Cc2nnc(-c3cccs3)o2)cc1`, for which the inhibition is -15.6% (inactive).

Take `COc1cccc(-c2ccc3c(c2)N(Cc2ccccc2OC)C(=O)C(C)S3)c1` (stereo unspecified): the inhibition is 21.5% (active).

In the case of `CCCn1nc2cc(C(=O)NCc3ccccc3)ccc2c1OCC`, the inhibition was 27% (active).

As to `Cn1cccc1Cc1nnc(SCC(=O)NCc2ccc3c(c2)OCO3)n1CCc1ccccc1`, the inhibition is -7.4% (inactive).

With `CC(C)(C)NC(=O)C(c1ccncc1)N(C(=O)CNC(=O)c1ccco1)c1ccc2c(c1)OCO2` (stereo unspecified), the inhibition was 4% (inactive).

Turning to `O=C(O)c1ccc(F)c(S(=O)(=O)Nc2ccccc2)c1`, the inhibition was -11.7% (inactive).

Regarding `Cc1ccc(C2NC(=S)NC3=C2N2CCC3CC2)cc1` (stereo unspecified), the inhibition is 11.9% (inactive).

Turning to `Cc1ccc(C(=O)Nc2ccccc2-c2ccccc2)cc1S(=O)(=O)Nc1ccccc1`, the inhibition was 29.8% (active).

In the case of `COCCn1c(SCc2nc3cc(OC)c(OC)cc3c(=O)[nH]2)nnc1-c1ccncc1`, the inhibition is 14.6% (inactive).

With `O=C(Cc1ccccc1Cl)N1CCN(c2ccccn2)CC1`, the inhibition is -9.5% (inactive).

For `Cc1nc(N2CCCC2C(=O)O)c2oc3ccccc3c2n1` (stereo unspecified), the inhibition is 29.6% (active).

With `CCOc1ccc(CCNC(=O)CSc2cc(=O)n(C)c3ccc(Cl)cc23)cc1OCC`, the inhibition is 4.1% (inactive).

In the case of `CCN(CC)c1ccc(C2C3CCCCC3(O)CCN2CC(=O)Nc2ccccc2)cc1` (stereo unspecified), the inhibition was -12.5% (inactive).

Consider `CCc1nonc1NC(=O)c1oc2ccc(Cl)cc2c1C`, for which the inhibition was 13.2% (inactive).

As for `Cc1cccc(NC(=O)CN2CCCN(S(=O)(=O)c3ccc(Br)s3)CC2)c1`, the inhibition was 1.1% (inactive).

Consider `COC(=O)c1c(NC(=O)COC(=O)[C@@H](NS(=O)(=O)c2ccccc2)C(C)C)sc2c1CCC2`, for which the inhibition was -8.2% (inactive).

Take `CSCC[C@H](NC(=O)CCCn1nnc2ccccc2c1=O)C(=O)O`: the inhibition is -1.8% (inactive).

With `CC(C)(CNC(=O)c1cc(=O)[nH]c2ccccc12)N1CCOCC1`, the inhibition was 9.2% (inactive).

As for `CC(NCCO)C(=O)C12CC3CC(CC(C3)C1)C2` (stereo unspecified), the inhibition was 6.1% (inactive).

With `Cn1c(NN)nc2sc3c(c2c1=O)CCC3`, the inhibition was 17.4% (active).

`COc1ccc2oc(N)c(C=O)c(=O)c2c1`: the inhibition was 13.3% (inactive).

As for `COc1cccc(OC)c1C(=O)N1CCN(Cc2cccnc2)CC1`, the inhibition was 1.8% (inactive).

Turning to `CCc1cc2c(=O)c(-c3nc4ccccc4n3C)c(CCCC(=O)O)oc2cc1OC(=O)C(C)(C)C`, the inhibition was 3.6% (inactive).

As to `O=C1/C(=C/c2cccs2)CCC1C1CCCC1` (stereo unspecified), the inhibition is 2.8% (inactive).

Consider `CCOC(=O)c1ccc2[nH]c3c(c2c1)CCCC3NC=O` (stereo unspecified), for which the inhibition is -0.5% (inactive).

Consider `CC1(C(=O)NS(=O)(=O)c2ccccc2Cl)CCN1C(=O)c1cccc(F)c1` (stereo unspecified), for which the inhibition was 6.5% (inactive).

With `CCN(CC)CCN1C(=O)C2C(C(=O)Nc3ccc(Br)cc3)C3C=CC2(O3)C1C(=O)NC1CCCCC1` (stereo unspecified), the inhibition was 10% (inactive).

On to `CCOC(=O)CSc1ccccn1`, for which the inhibition is 2.8% (inactive).

For `CCOC(=O)c1c(NC(=O)CCl)sc(C(=O)N(CC)CC)c1C`, the inhibition was -0.5% (inactive).

On to `COC(=O)Cc1ccc(OCC(=O)Nc2ccc(OC(F)(F)F)cc2)cc1`, for which the inhibition is 1.7% (inactive).

As to `COCCN1C(=O)N[C@@H](CCc2ccccc2)[C@H](C(C)=O)[C@H]1C`, the inhibition is 23.7% (active).

`CCN(CC)S(=O)(=O)c1ccc(CNC(=O)CN2C(=O)NC3(CCc4ccccc43)C2=O)cc1` (stereo unspecified): the inhibition was -10.1% (inactive).

With `COc1cc(OC)cc(C(=O)NC(C(=O)N2CCC2)C(C)C)c1` (stereo unspecified), the inhibition was -2.9% (inactive).

In the case of `CCCCC1=CC2=CC(=O)C(C)(OC(=O)CC)C(=O)C2=CN1CCCOC(C)C` (stereo unspecified), the inhibition is 29.4% (active).

For `COc1ccc(OCC(=O)OCCN(C)C)cc1`, the inhibition is 1.6% (inactive).

On to `O=C(CSc1ccc(-c2ccc(-n3cccn3)cc2)nn1)Nc1ccc([N+](=O)[O-])cc1`, for which the inhibition was 15.2% (inactive).

For the compound `CC(C)Cn1cnc2c(SCc3ccc(Cl)cc3)nc(N)nc21`, the inhibition is 20.8% (active).

Take `N#CCN(C(=O)COC(=O)C1CC2CCCC(C1)C2=O)c1ccccc1` (stereo unspecified): the inhibition was -17.5% (inactive).

On to `CNc1nc(=O)n(C2CCCO2)cc1C` (stereo unspecified), for which the inhibition was -12.3% (inactive).

For `CCCCCn1nnnc1-c1nc2cc3ccccc3cc2[nH]c1=O`, the inhibition is 0% (inactive).

With `O=C(Nc1nnc(COc2ccccc2)s1)Nc1ccccc1F`, the inhibition is -10.8% (inactive).

As to `COc1cccc(C2=CC(=O)C[C@H](c3ccc(OC)c(OC)c3)C2)c1`, the inhibition was -4.1% (inactive).

As to `CN(C)c1ccc2c(=O)[nH][nH]c(=O)c2c1`, the inhibition was 11.3% (inactive).

Take `O=C(NCC(O)c1ccc([N+](=O)[O-])cc1)C1CCCCC1` (stereo unspecified): the inhibition was 11.3% (inactive).

In the case of `CC1C(=O)N(Cc2cn(CC3CCCCC3)nn2)CCS(=O)(=O)N1Cc1ccc(-c2cccc(N(C)C)c2)cc1` (stereo unspecified), the inhibition was -7% (inactive).

In the case of `C#CC(C)(C)NC(=O)c1cnc(-c2ccccc2)nc1-c1ccccc1`, the inhibition is -0.8% (inactive).

In the case of `CC(C)c1ccc(S(=O)(=O)N2CCN(C(=O)c3ccc(N4CCCC4)c([N+](=O)[O-])c3)CC2)cc1`, the inhibition is 6.8% (inactive).

For the compound `C/C=N/NC(=O)CCCC(=O)N/N=C/C`, the inhibition is 15% (inactive).

As to `COC(=O)c1c(C)[nH]c(C(=O)NCCc2ccc(S(N)(=O)=O)cc2)c1C`, the inhibition was -1.4% (inactive).

In the case of `COc1ccc(CNC(=O)[C@@H]2CC=C[C@@H]3CCN(C4CC4)C(=O)[C@@H]32)cc1`, the inhibition was 25.5% (active).

On to `O=C(CSc1nnc(-c2cnccn2)n1Cc1ccco1)c1ccc(Cl)c(Cl)c1`, for which the inhibition is 3.3% (inactive).

As to `CCCN1C2CCCC1CC(NC(=O)NC13CC4CC(CC(C4)C1)C3)C2` (stereo unspecified), the inhibition is 5.4% (inactive).

`CCOC(=O)c1csc(CCNC(=O)c2oc3c(Cl)cc(C)cc3c2C)n1`: the inhibition was 24.9% (active).

Consider `Cn1nnnc1NCc1ccc(Cl)c(Cl)c1`, for which the inhibition is 12.8% (inactive).

Regarding `Cc1nc(C(F)(F)F)ccc1C(=O)N1CCC1(C)C(=O)NS(=O)(=O)c1ccccc1Cl` (stereo unspecified), the inhibition is 13.8% (inactive).

Regarding `Cc1nc2ccc(C(=O)O)cc2[nH]1`, the inhibition is 24.6% (active).

As for `Cc1cc2c(cc1C)N(C(=O)CN1C(=O)c3ccccc3C1=O)C(C)(C)c1ssc(=S)c1-2`, the inhibition is 23.1% (active).

For the compound `CCc1c(N=O)c(-c2ccccc2)n(O)[n+]1[O-]`, the inhibition was 5.4% (inactive).

Consider `Cc1ccc(S(=O)(=O)N(CC(=O)Nc2cccnc2)c2ccc(Br)cc2)cc1`, for which the inhibition is 0.4% (inactive).

For `O=C(N[C@H]1CC[C@H](CC(=O)N2CCCCC2)O[C@@H]1CO)c1cccc(F)c1`, the inhibition is -5% (inactive).

With `COCCCNC(=O)c1ccc2c(c1)ncn2-c1ccccc1OC`, the inhibition was -5.2% (inactive).

For `Cc1ccc(CNS(=O)(=O)c2ccc3c(c2)N(C)CCO3)cc1`, the inhibition was -8.8% (inactive).

In the case of `N/C(=N\OC(=O)Cc1ccc([N+](=O)[O-])cc1)c1ccccn1`, the inhibition is -0.7% (inactive).

As for `COc1ncnc2c1ncn2CCCNCCN1CCOCC1`, the inhibition is 1% (inactive).

As to `CC(C)(C)S(=O)(=O)c1ccccc1-c1noc(-c2ccccc2)c1C(N)=O`, the inhibition is 42.7% (active).

With `Cc1c(CC(=O)N2CCN(C(=O)C3COc4ccccc4O3)CC2)c(=O)oc2c(O)c(O)ccc12` (stereo unspecified), the inhibition was -49.5% (inactive).

On to `COc1ccc(COCCN2CCN(S(=O)(=O)c3ccccc3)CCC2=O)cc1`, for which the inhibition was 28.5% (active).

As for `Cc1cccc(NC(=O)C2CCN(C(=O)NC3CCCCC3)CC2)c1`, the inhibition was -7.7% (inactive).

`O=C(C/C(=N\NC(=O)c1ccccc1Br)C(F)(F)F)c1cccs1`: the inhibition is 0% (inactive).

As for `O=C(O)CSCc1ccc(C(=O)O)o1`, the inhibition is -7.1% (inactive).

`O=C(C1CCN(CC2CCCCC2)CC1)N1CCCC1`: the inhibition is 10.7% (inactive).

For the compound `COC(=O)c1cccc(NC(=O)CSc2nc(C)cc(=O)[nH]2)c1`, the inhibition was -10.7% (inactive).

On to `COc1ccc(NC(=O)c2cc(=O)[nH]c3ccccc23)cc1S(=O)(=O)N1CCOCC1`, for which the inhibition was 26.2% (active).

Regarding `Cc1nnc(SC(C)C(=O)Nc2ccc(S(=O)(=O)NC3CCCCC3)cc2)s1` (stereo unspecified), the inhibition was 25.4% (active).

For the compound `O=C1OC[C@@H]2CCCN2C(=O)[C@H](CC(=O)N(CCO)Cc2ccccc2)C/C=C\CC[C@@H]1Cc1ccc(F)cc1`, the inhibition was 4.4% (inactive).

On to `COc1ccc(OC)c(S(=O)(=O)NCCC(C)C)c1`, for which the inhibition is 6.4% (inactive).

On to `CC(=O)NCC(=O)N(C)C(C(=O)Nc1ccc2c(c1)OCCO2)c1ccccc1` (stereo unspecified), for which the inhibition was -6% (inactive).

On to `COc1ccccc1OCCC(=O)OCC(=O)NC(=O)NC(C)(C)C`, for which the inhibition was -7.2% (inactive).

With `CC(=O)NC(Cc1c[nH]c2ccccc12)C(=O)NCCc1ccccc1` (stereo unspecified), the inhibition was 6.7% (inactive).

For `Cc1cc(CNC(=O)C2CCC(=O)N(CCc3ccc(Cl)cc3)C2)no1` (stereo unspecified), the inhibition is 28.7% (active).

For `O=C(Oc1ccc([N+](=O)[O-])cc1)c1ccc2ccccc2n1`, the inhibition was 6.3% (inactive).

For the compound `COc1cc(Br)c(-c2sc(Nc3ccccc3)n[n+]2-c2ccccc2)cc1OC`, the inhibition was 23.7% (active).

For the compound `Cc1ccc(-n2c(SCC(=O)NCc3ccc4c(c3)OCO4)nnc2-c2cccnc2)c(C)c1`, the inhibition was 8.7% (inactive).

For `CCOc1cnc(C(=O)NNC(=O)c2ccccc2Br)o1`, the inhibition is 6.1% (inactive).

For the compound `OC(CNC1CCCC1)COc1ccc(F)cc1` (stereo unspecified), the inhibition is -0.8% (inactive).

Regarding `CCN(CC)C(=O)COc1coc(CN2CCN(Cc3ccccc3)CC2)cc1=O`, the inhibition is 0.6% (inactive).

`CCOc1c2ccc(C(=O)NC3CCCc4ccccc43)cc2nn1CC` (stereo unspecified): the inhibition is 22.9% (active).

With `O=C(c1ccc(N2CCCC2=O)cc1)N1CCN(c2ccc(C(F)(F)F)cc2[N+](=O)[O-])CC1`, the inhibition is -0.8% (inactive).

For `Cc1cc(Nc2ccc(C)c(C)c2)n2ncnc2n1`, the inhibition is 4.8% (inactive).
